Results from PubChem BioAssay AID1776 (NMMLSC, 2009).
The whole screen tested about 190,000 compounds, of which about 490 (0.26%) were called active. The sample holds actives, similar compounds and a random draw of the others, so the mix is not that of the screen. Rule as the data show it: active = fluorescence above about 89; inactive = the rest.

Assay: green autofluorescence of compounds with GSH beads – biophysical, 488/530 nm, flow cytometry, artefact control, profiling panel (AID 1776);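 also: glutathione beads carrying GST-tagged Bcl family fusion proteins plus one bare bead set; values are compound well signal with DMSO vehicle wells as background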
Conditions: compound fluorescence 488/530 nm, at 10 µM, hits give high values

Compound	fluorescence (KMESF)
CCCCNC(=O)CSc1nc2ccc(NC(=O)CSc3nnc(N)s3)cc2s1	17 (inactive)
CCc1nnc(NC(=O)c2cccs2)s1	15 (inactive)
CCOC(=O)Cc1csc(NC(=O)Nc2ccccc2)n1	13 (inactive)
O=C(c1cnn(-c2ccc(Cl)cc2)c1)c1ccccc1O	11 (inactive)
CC1CN(C(=S)SCC(=O)c2ccccc2)CC(C)O1 (stereo not given)	18 (inactive)
CCOC(=O)C1=C(C)NC(SC)=NC1c1ccccc1 (stereo not given)	34 (inactive)
O=C(N/N=C/c1ccccn1)C12CC3CC(CC(C3)C1)C2	10 (inactive)
Cc1ccc(-c2cc(C(=O)N/N=C/C=C/c3ccccc3)n[nH]2)o1	7 (inactive)
OCC(CO)(CO)NCc1ccc(-c2ccccc2)cc1	236 (active)
C=CCNC(=S)NNC(=O)COc1c(Cl)cc(Cl)cc1Cl	12 (inactive)
O=C(NCC1CCCCC1)c1cc(S(=O)(=O)N2CCCCC2)ccc1N1CCOCC1	10 (inactive)
CC1=C(C)CC(C(=O)NNC(=O)c2csc3c2CCC(C(C)(C)C)C3)C(C(=O)O)C1 (stereo not given)	10 (inactive)
O=C(COC(=O)CCCSc1nc2ccccc2[nH]1)Nc1ccc(Oc2ccccc2)cc1	11 (inactive)
CCOC(=O)C1CCN(c2ccc(C(=O)O)cc2[N+](=O)[O-])CC1	14 (inactive)
Brc1ccc(CSc2ccc(-c3ccco3)nn2)cc1	11 (inactive)
COc1ccc(NC(=O)Cn2c(=O)n(Cc3ccco3)c(=O)c3ccccc32)cc1	17 (inactive)
CN1CCC(OC(=O)COc2ccc(Cl)cc2Cl)CC1	13 (inactive)
CCOC(=O)C1(Cc2cccc(OC)c2)CCN(Cc2csc(C(C)=O)c2)CC1	17 (inactive)
O=C(/C=C/c1ccc(F)cc1)NC(=S)NNC(=O)c1cccnc1	7 (inactive)
O=c1c2c(nc3n1CCCCC3)sc1c(O)cccc12	8 (inactive)
Cc1ccc(C(=O)NC(C)c2ccccc2)cc1Br (stereo not given)	15 (inactive)
O=C(NCc1nnc(SCC(=O)N2CCCc3ccccc32)o1)c1ccccc1F	13 (inactive)
CCOC(=O)CSc1ccccn1	16 (inactive)
COc1cc(OC)cc(-c2nc3ccccc3c(=O)n2NC(=O)c2cccnc2Cl)c1	10 (inactive)
CC(=O)Cc1nsc(NC(=O)c2ccc(Cl)cc2Cl)n1	10 (inactive)
Cc1ncc(CC(=O)n2cc(C(=O)c3cc(Cl)ccc3O)cn2)s1	256 (active)
CCCCCC(=O)Nc1ccc(S(=O)(=O)Nc2ccc(Cl)nn2)cc1	11 (inactive)
O=S(=O)(Nc1ccccc1N1CCOCC1)c1ccc(Cl)s1	266 (active)
COc1cccc(OC)c1C(=O)OCC(=O)/C(C#N)=C(\C)N	11 (inactive)
O=C(COC(=O)c1ccc(Cl)nc1)NCc1cccs1	24 (inactive)
